Screening results: PubChem BioAssay, Broad Institute
EBV LMP1 NFkB: reduces LMP1-driven NF-kappaB luciferase signal; LMP1-induced NF-kappaB luciferase reporter cells, luminescence; inhibition, % at 12.5 µM; 350,000 tested, 0.69% active; AID 504558; in the data active means inhibition above about 41%; inconclusive means no clear call, values can overlap the other calls;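 further: 0% = neutral control wells and 100% = reference inhibitor control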
LGR2 inh: inhibitors of bursicon-induced Drosophila LGR2 receptor cAMP signaling | HEK293 LGR2, CRE-luciferase, bursicon-stimulated, 4 h | inhibition, % at 9.99 µM | 380,000 tested, 0.35% active | AID 720647;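 active means drop in luminescence signal, shown as inhibition above about 50% in the replicate tests, limit read from the data, passing the limit was not always enough; inconclusive means probably only some replicates passing the limit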;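 further: agonist challenge used bursicon conditioned medium at about half maximal strength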
PAX8 inh HTS: lowers PAX8-driven luciferase in RMG-I cells. inhibition, % at 12.6 µM. RMG-I TPO-luciferase reporter, SteadyGlo, 24 h. 360,000 tested, 1.2% active. AID 652154;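 active means mean replicate inhibition at least 60% with every replicate also reaching 60%; inconclusive means only one of the two criteria is met; inactive means mean below 60% and not all replicates reaching 60%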;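 further: luciferase light reporting Pax8 driven TPO promoter activity; plate controls were median of neutral control wells for no effect and mitoxantrone controls for full effect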
MITF TRPM1 inh: reduces MITF-dependent TRPM1 promoter luciferase signal; SK-MEL-5 TRPM1 promoter luciferase, 24 h; inhibition, % at 12.5 µM; 330,000 tested, 0.83% active; AID 488899;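 active means mean inhibition across replicates of 60% or more, whatever share of single replicates reaches that level; inconclusive means some that reach 60%, reason not given; inactive means mean inhibition across replicates below 60%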
PGC1a acetyl inh: modulators of PGC1a acetylation; U2OS PGC1a acetylation, AlphaScreen anti-acetyl-lysine; with virally co-expressed GCN5 acetyltransferase; 350,000 tested, 0.17% active; inhibition, % at 15.6 µM;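 active means every replicate shows inhibition of at least 40%; inconclusive means mean inhibition at least 40% but some replicate below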;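 further: 0% = neutral control wells and 100% = positive control wells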
EWS-Fli inh: blocks EWS/Fli oncoprotein-driven transcription | A673 NR0B1-luciferase reporter, viability-normalised | inhibition, % at 12.6 µM | 350,000 tested, 0.67% active | AID 651661;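 active means mean inhibition of at least 50% after viability correction, with every replicate also passing that limit; inconclusive means mean reaches 50% but only one of two replicates passes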;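 further: firefly luciferase signal divided by Alamar Blue viability fluorescence both relative to DMSO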
DNA binding: binds DNA displacing acridine orange; shares compounds with EWS-Fli inh; salmon sperm DNA acridine orange fluorescence polarization; AC35, µM (doses to about 68 µM), without a hit: top-dose activity change, negative = DNA binding; 640 tested, 2% active;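 active means fitted curve reaches a 35% signal fall AC35 below twice the sample's top valid tested dose, actives reach about 48 µM in these data; inactive means the rest, including activity in the rising direction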;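 further: lower polarization ratio signals compound binding to DNA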
Starred values were filed as active, the others as inactive. This is a sample that favours compounds with a hit; in the whole collection about 2.2% have one here.

`COc1ccc2oc(-c3ccccc3)cc(=O)c2c1` gave LGR2 inh 64*, PGC1a acetyl inh -3, EWS-Fli inh 60* and DNA binding -4%.
`C[C@H]1CN([C@@H](C)CO)C(=O)c2cc(-c3ccncc3)cnc2O[C@H]1CN(C)C(=O)Nc1ccc2c(c1)OCO2` gave LGR2 inh 6, PGC1a acetyl inh 5 and EWS-Fli inh -1.
`O=C(NCc1cccnc1)C1Cc2c(-c3ccc(Cl)cc3)ccnc2O1` (centres undefined) gave LGR2 inh -11, PAX8 inh HTS 29, EWS-Fli inh 52* and DNA binding -3%.
Screening C[C@H]1CN([C@@H](C)CO)C(=O)CCCn2nncc2CO[C@@H]1CN(C)C(=O)Nc1cccc(C(F)(F)F)c1 returned LGR2 inh -1, PAX8 inh HTS 4, PGC1a acetyl inh -3 and EWS-Fli inh 0.
`CCc1ccc(/C=C2\SC(=S)N(CCCC(=O)Nc3cc(C)on3)C2=O)cc1` gave EBV LMP1 NFkB 37, LGR2 inh 18, PAX8 inh HTS 35, PGC1a acetyl inh -4, EWS-Fli inh 83* and DNA binding -2%.
`CCCC#Cc1ccc([C@@H]2[C@@H](CO)N3CCCCN(S(=O)(=O)c4ccccc4F)C[C@@H]23)cc1` gave LGR2 inh -2, PAX8 inh HTS -2, PGC1a acetyl inh -9 and EWS-Fli inh 0.
Screening Cc1ccc(NC2=C(N3CCCCC3)C(=O)c3ccccc3C2=O)cc1 returned EBV LMP1 NFkB -2, LGR2 inh -15, MITF TRPM1 inh 32 and PGC1a acetyl inh 1.
Screening Cc1sc2nc(CN3CCC(C)CC3)nc(Cl)c2c1C returned PAX8 inh HTS 0, EWS-Fli inh 73* and DNA binding -19%.
For COc1ccc(/C=N/Nc2nc(-c3ccc(C)cc3)c(NC(C)=O)s2)cc1OC the results were EBV LMP1 NFkB 5, LGR2 inh 9, PAX8 inh HTS 15, MITF TRPM1 inh -9, PGC1a acetyl inh 0 and EWS-Fli inh -7.
`COc1ccc(S(=O)(=O)Nc2ccc3c(c2)CC(=O)N([C@H](C)CO)C[C@H](C)[C@H](CN(C)S(=O)(=O)c2ccccc2)O3)cc1` gave LGR2 inh 3, PAX8 inh HTS -13, PGC1a acetyl inh 3 and EWS-Fli inh 9.
For Cc1ccc(-c2csc(N/N=C/c3ccco3)n2)cc1 the results were EBV LMP1 NFkB -52, LGR2 inh -77, MITF TRPM1 inh -72 and PGC1a acetyl inh 4.
Screening Cc1c(-c2nc(-c3ccc(C(C)(C)C)cc3)no2)n(C)oc1=O returned EBV LMP1 NFkB 6, LGR2 inh -8, PAX8 inh HTS 19, MITF TRPM1 inh 36, PGC1a acetyl inh 3, EWS-Fli inh 56* and DNA binding 3.5µM*.
COc1cccc2c(N/N=C/c3ccccc3)cc(C)nc12 was read as EBV LMP1 NFkB 2, LGR2 inh -62, PAX8 inh HTS -6, MITF TRPM1 inh 5, PGC1a acetyl inh 11 and EWS-Fli inh 6.
For COc1ccc(C(C)NC(=O)c2ccc([N+](=O)[O-])cc2)cc1OC (centres undefined) the results were EBV LMP1 NFkB -1, LGR2 inh -6, PAX8 inh HTS 26, MITF TRPM1 inh -2, PGC1a acetyl inh 7 and EWS-Fli inh 5.
`CC(C)(C)c1ccc(Oc2ccc(NC(=O)c3ccccc3C(=O)O)cn2)cc1` gave LGR2 inh 4, PAX8 inh HTS 14, PGC1a acetyl inh 3, EWS-Fli inh 63* and DNA binding 2%.
`O=C(Nc1cccc(S(=O)(=O)N2CCCC2)c1)c1ccc(Cl)nc1` gave EBV LMP1 NFkB 13, LGR2 inh 15, MITF TRPM1 inh 32, PGC1a acetyl inh -34, EWS-Fli inh 51* and DNA binding -11%.
`CCCCSc1nnc(C)c(=O)[nH]1` gave EBV LMP1 NFkB -1, LGR2 inh 2, MITF TRPM1 inh 11, PGC1a acetyl inh -1 and EWS-Fli inh 10.
For Cc1nc(N)nc(N)c1-c1ccc(Cl)c(Cl)c1 the results were EBV LMP1 NFkB 20, LGR2 inh 17, PAX8 inh HTS 54, MITF TRPM1 inh 38, PGC1a acetyl inh 1, EWS-Fli inh 53* and DNA binding -6%.
Screening Cc1cc(C)c2sc(NNC(=O)c3ccc(S(=O)(=O)N4CCc5ccccc5C4)cc3)nc2c1 returned EBV LMP1 NFkB 49*, PAX8 inh HTS 99*, MITF TRPM1 inh 72*, EWS-Fli inh 54* and DNA binding -5%.
For CC1=NN(c2ccc(C)cc2)C(=O)/C1=C\C=C\c1ccccc1 the results were EBV LMP1 NFkB -6, LGR2 inh 0, PAX8 inh HTS 3, MITF TRPM1 inh 38, EWS-Fli inh 61* and DNA binding -13%.
For C[C@@H]1CN([C@@H](C)CO)C(=O)Cc2cc(NC(=O)C3CCCCC3)ccc2O[C@H]1CN(C)Cc1ccc(C(=O)Nc2ccccc2N)cc1 the results were LGR2 inh -6, PGC1a acetyl inh -20, EWS-Fli inh 52* and DNA binding -7%.
For Nc1nc(N)c(-c2cccc(C(F)(F)F)c2)c(Cc2cccc(C(F)(F)F)c2)n1 the results were EBV LMP1 NFkB 7, LGR2 inh 5, PAX8 inh HTS 5, MITF TRPM1 inh 19, EWS-Fli inh 58* and DNA binding -3%.
`CNC[C@H](CC1CCCCC1)NC[C@H](CO)NCCc1cccc(C(F)(F)F)c1` gave EBV LMP1 NFkB -13, LGR2 inh inconclusive, PAX8 inh HTS 72*, MITF TRPM1 inh 57, PGC1a acetyl inh -41, EWS-Fli inh 61* and DNA binding -8%.
`C[C@@H]1CCCCO[C@H](CN(C)Cc2ccc(C(=O)Nc3ccccc3N)cc2)[C@@H](C)CN([C@@H](C)CO)C(=O)c2cc(NS(=O)(=O)c3ccc(Cl)cc3)ccc2O1` gave LGR2 inh 6, PAX8 inh HTS 89*, PGC1a acetyl inh 2, EWS-Fli inh 59* and DNA binding -8%.
